Measurements published in PubChem BioAssay.

molecular target: Pro-neuregulin-1, membrane-bound isoform (Homo sapiens) (UniProt Q02297); assay: NRG1 binders on small-molecule microarrays, primary screen, psychiatric disease protein project, biochemical, small-molecule microarray, fluorescence 635/667 (AID 1075); conditions: NRG1 binding, 635 nm fluorescence, higher = more signal;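 note: score combines 667 nm spot fluorescence with signal to noise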
Sequence (Q02297 whole entry, looked up, canonical isoform): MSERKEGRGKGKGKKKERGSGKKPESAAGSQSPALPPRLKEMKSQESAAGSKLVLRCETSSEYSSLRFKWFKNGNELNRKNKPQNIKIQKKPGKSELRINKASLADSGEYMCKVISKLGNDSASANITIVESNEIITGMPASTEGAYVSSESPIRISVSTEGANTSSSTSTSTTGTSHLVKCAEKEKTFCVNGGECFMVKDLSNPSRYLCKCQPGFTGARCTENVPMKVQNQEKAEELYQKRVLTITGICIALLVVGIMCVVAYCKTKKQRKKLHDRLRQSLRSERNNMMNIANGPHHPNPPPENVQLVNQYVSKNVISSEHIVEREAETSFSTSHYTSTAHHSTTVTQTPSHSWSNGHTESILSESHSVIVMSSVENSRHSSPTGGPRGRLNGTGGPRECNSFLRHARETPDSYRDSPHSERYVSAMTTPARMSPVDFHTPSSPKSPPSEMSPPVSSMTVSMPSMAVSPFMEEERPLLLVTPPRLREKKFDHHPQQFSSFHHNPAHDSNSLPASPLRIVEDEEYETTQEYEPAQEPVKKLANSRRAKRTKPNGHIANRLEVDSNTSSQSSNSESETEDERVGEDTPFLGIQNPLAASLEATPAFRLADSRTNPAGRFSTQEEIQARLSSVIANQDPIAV

SMILES	composite z-score
COCCOC(=O)N1C(=O)[C@@]2(c3ccccc31)[C@H](c1ccc(O)cc1)N1[C@H](c3ccccc3)[C@H](c3ccccc3)OC(=O)[C@H]1[C@@H]2C(=O)N1CCc2cc(OC)c(OC)cc2C1	1.08
CCCN1C(=O)[C@]2(COC(c3ccc(OCCCO)cc3)=N2)Cc2ccccc21	1.41
NC(=O)NCC#Cc1ccc2c(c1)[C@]1(C(=O)N2)[C@H](C(=O)NC[C@H](O)c2ccccc2)[C@H]2C(=O)O[C@H](c3ccccc3)[C@H](c3ccccc3)N2[C@@H]1c1ccc(O)cc1	1.38
CC(C)N1C(=O)c2ccccc2[C@@H](C(=O)NCCCN(C)C)[C@@H]1c1ccc(CO)cc1	1.78
CC(C)=CCCC(C)=CC(O)C1C=CC2C(=O)N(c3ccccc3)C(=O)C2N1Nc1ccccc1 (stereo not drawn)	1.17
CN(C)CCCCCCNC(=O)[C@H]1C[C@H]2C(=O)N[C@@H](CCCCN)C(=O)N2[C@H]1c1ccc(O)cc1	2.51
O=C1O[C@H](c2ccccc2)[C@H](c2ccccc2)N2[C@H]1[C@@H](C(=O)N1CCN(c3ncccn3)CC1)[C@]1(C(=O)Nc3ccccc31)[C@H]2c1ccc(OCCO)cc1	0.0248
COc1cc2c(cc1O)C(C)N(Cc1cccc(OC(F)(F)F)c1)CC2 (stereo not drawn)	2.13
[N-]=[N+]=NCc1ccccc1C[C@@]1(C(=O)N2CCOCC2)N=C(c2ccc(OCCCO)cc2)O[C@@H]1c1ccccc1CN=[N+]=[N-]	1.91
N[C@@H](Cc1ccccc1)Cn1cc(-c2ccccc2)nn1	0.429
CC(=CC1CCCCC1)[C@@H](NC(=O)c1ccc(C(F)(F)F)cc1)c1ccc(-c2ccccc2)cc1	1.02
CCOC(=O)C[C@H]1[C@H](OC(=O)c2ccccc2-c2ccccc2)[C@@H](NC(=O)c2ccc3ccccc3c2)c2cc(OCCCO)ccc2N1C(=O)c1ccc2ccccc2n1	0.0753
CC(c1ccccc1)C(O)C1C=CC2C(=O)NC(=O)C2N1Nc1ccccn1 (stereo not drawn)	0.142
